Test [1] deals with Human papillomavirus type 1a protein E7 (residues 44-93). The test can be described thus: small molecules binding HPV E7 44-93 – biochemical, small-molecule microarray, residues 44-93, 635 nm fluorescence, primary screen (AID 1108).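 Also: E7 fragment applied at 1 µg/mL in TBST for 1 h at 4 C; score combines spot fluorescence with its signal to noise ratio.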 The conditions noted are these: fluorescence 635 nm, higher = more signal.
A short description of test [2]: hepatitis C replication reporter changes, two-sided – Huh7 cells, luciferase reporter, HCV replication inhibitor project, primary screen (AID 1109).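 Also: huh7 hepatoma cells harbouring a luciferase neomycin HCV replicon reporter; luciferase luminescence as measure of HCV replicon replication; test concentration not given here.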 The conditions noted are these: Huh7 HCV replicon luciferase reporter, 48 h; higher = more signal.
Test [3] has as its target Left-right determination factor 2 (Homo sapiens) (UniProt O00292). The test can be described thus: small molecules binding LEFTY2 protein – biochemical, small-molecule microarray, 635 nm fluorescence scan, primary screen (AID 1110). The following applies: higher = more signal.
The target of test [4] is Calmodulin-1 (Homo sapiens) (UniProt P0DP23). The test can be described thus: small molecules binding calmodulin-1 with EGTA – biochemical, small-molecule microarray, Cy5-labelled CALM1, profiling panel (AID 1111).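 Also: labelled calmodulin applied in Tris saline Tween buffer holding calcium plus EGTA and DTT.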 The conditions noted are these: Cy5-CALM1 binding fluorescence, higher = more signal.
Test [5] shares this target. The test can be described thus: small molecules binding Ca-loaded calmodulin-1 – biochemical, small-molecule microarray, Cy5-labelled CALM1, plus calcium, artefact control for SMM control-protein annotation, profiling panel (AID 1112).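 Also: score merges spot fluorescence with signal to noise from triplicate slides.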 The conditions noted are these: Cy5-CALM1 binding fluorescence, higher = more signal.
Test [6] can be described thus: probe aWnt5a binding to arrayed compounds – biochemical, biotinylated probe, 635/667 nm fluorescence, primary screen (AID 1113).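 Also: score merges 667 nm fluorescence intensity with signal-to-noise per printed feature.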 The conditions noted are these: small-molecule microarray, higher = more signal.
Test [7] is described as follows: probe aShh binding to arrayed compounds – biochemical, biotinylated probe, 635/667 nm fluorescence, primary screen (AID 1114).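 Also: probe is biotin-labelled aShh protein from a stem cell growth factor screen; measures binding of labelled protein to compounds printed on the slide; score merges feature fluorescence at 667 nm with signal-to-noise.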 The following applies: small-molecule microarray, higher = more signal.
The nature of test [8]: probe aNog binding to arrayed compounds – biochemical, biotinylated probe, 635/667 nm fluorescence, primary screen (AID 1115).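 Also: probe is biotinylated aNog protein used at 0.15 µg/mL for 1 h at 4 C; z-score combines 667 nm fluorescence of each spot with its signal to noise.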 The conditions noted are these: small-molecule microarray, higher = more signal.
Test [9] concerns the target Torsin-1A-interacting protein 1 (Homo sapiens) (UniProt Q5JTV8). The test can be described thus: compound microarray binding of lysate hLAP1 – cell lysate, small-molecule microarray, COS7 lysate, 635/667 nm fluorescence, primary screen (AID 1116). The conditions noted are these: 635 nm fluorescence, higher = more signal.
Test [10] concerns the target Alpha-bungarotoxin (Bungarus multicinctus) (UniProt P60615). The test can be described thus: compounds binding labelled alpha-BTX control protein – biochemical, small-molecule microarray, Alexa647 label, 635/667 nm fluorescence, artefact control for SMM control protein annotation, profiling panel (AID 1117). The conditions noted are these: alpha-BTX-A647 binding fluorescence, higher = more signal.

Test [11] deals with Albumin (Bos taurus) (UniProt P02769). In words: compounds binding labelled BSA control protein – biochemical, small-molecule microarray, Alexa647 label, 635/667 nm fluorescence, artefact control for SMM control protein annotation, profiling panel (AID 1118).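 Also: score merges 667 nm emission intensity and signal-to-noise per printed compound spot.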 The following applies: BSA-A647 binding, fluorescence 635 nm, higher = more signal.
Test [12] can be described thus: probe aXIP binding to arrayed compounds – biochemical, NeuroSMM set, 635/667 nm fluorescence, primary screen (AID 1119).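 Also: probe is the protein aXip251-270 applied at 1 µg/mL to compound-printed slides; binding of probe to printed compounds measured as 667 nm fluorescence plus signal to noise.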 The following applies: small-molecule microarray, higher = more signal, called active from +8 up or from −8 down.
Test [13] is described as follows: probe aNOTCH3 binding on compound microarray – biochemical, small-molecule microarray, 635/667 nm fluorescence, primary screen (AID 1120).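 Also: probe is a biotin-tagged antibody raised against NOTCH3 rather than NOTCH3 protein; score merges spot fluorescence near 667 nm with spot signal to noise.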 The conditions noted are these: higher = more signal.
The nature of test [14]: probe aNOTCH2 binding on compound microarray – biochemical, small-molecule microarray, 635/667 nm fluorescence, primary screen (AID 1121).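 Also: score merges feature fluorescence read at 667 nm with its signal to noise.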 The following applies: higher = more signal.
The target of test [15] is Carbonic anhydrase 2 (Homo sapiens) (UniProt P00918). In words: compounds binding carbonic anhydrase 2 – biochemical, small-molecule microarray, Alexa647-labelled CAII, profiling panel (AID 1122). The conditions noted are these: CAII-A647 binding fluorescence, higher = more signal.
Test [16] can be described thus: COS7 lysate on small-molecule microarray, probe aHis, 635 nm (AID 1123).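 Also: z-score combines 667nm fluorescence intensity with signal-to-noise per printed compound spot.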 The conditions noted are these: COS7 cell lysate, fluorescence, higher = more signal.
Test [17] in a line: probe aLAP1 signal on lysate-treated microarray – cell lysate, small-molecule microarray, COS7 lysate, primary screen (AID 1124).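 Also: lysate comes from COS7 cells expressing LAP1 and is applied at 0.3 µg/mL; score merges spot fluorescence near 667 nm with signal-to-noise over triplicate slides.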 The conditions noted are these: probe aLAP1, fluorescence, higher = more signal.
Test [18] relates to Sam68 (KHDRBS1). In words: compounds binding KHDRBS1 protein – biochemical, small-molecule microarray, 635 nm fluorescence, primary screen (AID 1125).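 Also: score merges 667 nm channel intensity with signal to noise over triplicate slides.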 The conditions noted are these: higher = more signal.
Test [19] concerns Chordin-like protein 2 (CHRDL2). In words: compounds binding chordin-like 2 – biochemical, small-molecule microarray, 635 nm fluorescence, primary screen (AID 1126).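 Also: printed compound slides probed with Chrdl2 protein at 4 µg/mL for 1 h at 4 C; score merges 667 nm emission intensity with signal to noise over three replicate slides.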 The following applies: fluorescence 635 nm, higher = more signal.
The target in test [20] is Concanavalin-A (Canavalia ensiformis) (UniProt P02866). In words: compounds binding concanavalin A lectin – biochemical, small-molecule microarray, Alexa647 label, 635 nm, artefact control for SMM control protein annotation, primary screen (AID 1127).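 Also: z combines 667 nm emission intensity with signal-to-noise across three replicate slides.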 The conditions noted are these: ConA-A647 binding fluorescence, higher = more signal.

Activity calls are given as the source filed them.

Sequence of Left-right determination factor 2 (Homo sapiens) (O00292 whole entry, looked up): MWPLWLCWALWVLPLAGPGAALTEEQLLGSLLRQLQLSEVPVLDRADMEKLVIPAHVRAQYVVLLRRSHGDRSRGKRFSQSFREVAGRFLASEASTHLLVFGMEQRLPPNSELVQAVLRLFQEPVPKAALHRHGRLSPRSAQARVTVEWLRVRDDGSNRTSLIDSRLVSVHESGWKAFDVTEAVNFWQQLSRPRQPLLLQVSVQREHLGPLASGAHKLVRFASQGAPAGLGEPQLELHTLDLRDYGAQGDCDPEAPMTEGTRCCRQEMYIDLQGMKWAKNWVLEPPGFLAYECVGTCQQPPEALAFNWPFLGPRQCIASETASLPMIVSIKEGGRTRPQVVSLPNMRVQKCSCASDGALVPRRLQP
Sequence of Albumin (Bos taurus) (P02769 whole entry, looked up): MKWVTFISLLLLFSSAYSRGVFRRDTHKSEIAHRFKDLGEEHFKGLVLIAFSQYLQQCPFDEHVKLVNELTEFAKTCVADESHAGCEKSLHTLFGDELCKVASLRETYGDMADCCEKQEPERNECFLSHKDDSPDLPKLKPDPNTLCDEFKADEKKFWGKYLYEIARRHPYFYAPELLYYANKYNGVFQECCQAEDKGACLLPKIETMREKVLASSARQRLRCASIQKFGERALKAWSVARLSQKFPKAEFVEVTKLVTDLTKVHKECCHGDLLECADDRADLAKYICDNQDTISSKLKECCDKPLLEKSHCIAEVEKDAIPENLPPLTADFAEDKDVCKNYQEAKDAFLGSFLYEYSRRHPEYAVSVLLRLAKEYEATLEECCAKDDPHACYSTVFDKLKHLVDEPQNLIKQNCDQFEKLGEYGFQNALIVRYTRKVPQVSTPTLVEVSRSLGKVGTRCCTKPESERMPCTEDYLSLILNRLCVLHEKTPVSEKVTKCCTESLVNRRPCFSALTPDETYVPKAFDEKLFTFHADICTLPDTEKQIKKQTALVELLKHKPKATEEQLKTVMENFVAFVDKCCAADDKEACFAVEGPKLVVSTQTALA
Sequence of Concanavalin-A (Canavalia ensiformis) (P02866 whole entry, looked up): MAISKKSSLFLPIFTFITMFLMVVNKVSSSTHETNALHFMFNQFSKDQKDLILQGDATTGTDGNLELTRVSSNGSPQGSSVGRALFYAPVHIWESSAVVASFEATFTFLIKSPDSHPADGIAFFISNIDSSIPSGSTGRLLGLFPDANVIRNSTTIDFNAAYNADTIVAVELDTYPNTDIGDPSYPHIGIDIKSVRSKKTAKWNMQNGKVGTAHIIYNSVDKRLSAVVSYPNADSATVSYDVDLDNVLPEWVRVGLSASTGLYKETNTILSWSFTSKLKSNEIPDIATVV
Sequence of Alpha-bungarotoxin (Bungarus multicinctus) (P60615 whole entry, looked up): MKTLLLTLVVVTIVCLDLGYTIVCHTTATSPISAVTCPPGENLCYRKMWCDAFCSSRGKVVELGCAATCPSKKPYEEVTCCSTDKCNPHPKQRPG
Sequence of Torsin-1A-interacting protein 1 (Homo sapiens) (Q5JTV8 whole entry, looked up): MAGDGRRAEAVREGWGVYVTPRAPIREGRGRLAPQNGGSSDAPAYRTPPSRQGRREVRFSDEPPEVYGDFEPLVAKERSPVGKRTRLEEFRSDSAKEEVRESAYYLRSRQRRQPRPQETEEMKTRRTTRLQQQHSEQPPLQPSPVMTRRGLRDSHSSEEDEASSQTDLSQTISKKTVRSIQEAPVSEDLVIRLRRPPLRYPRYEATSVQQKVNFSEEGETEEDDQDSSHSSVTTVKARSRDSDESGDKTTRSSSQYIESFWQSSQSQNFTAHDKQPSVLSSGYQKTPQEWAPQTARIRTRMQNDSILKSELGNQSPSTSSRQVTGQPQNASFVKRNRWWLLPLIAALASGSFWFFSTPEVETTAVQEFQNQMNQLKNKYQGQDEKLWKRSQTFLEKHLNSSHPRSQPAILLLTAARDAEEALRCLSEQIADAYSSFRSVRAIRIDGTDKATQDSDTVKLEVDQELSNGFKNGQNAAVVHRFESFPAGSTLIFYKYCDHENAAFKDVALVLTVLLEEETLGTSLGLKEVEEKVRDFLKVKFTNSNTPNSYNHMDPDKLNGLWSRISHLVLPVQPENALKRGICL

In the case of `COC(=O)C1(Cc2ccccc2)C=C2C(=C(c3ccccc3)C(=O)C2C)CN1` (stereo not given), the composite z-score in [1] is -0.964; in test [3], -0.871; in test [4] it was 0.648; in [5] it was 1.18; in test [6], 1.11; in [7] it was 2.71. The composite z-score was determined as 1.05 in [8]; 1.22 in test [9]; 0.0329 in test [10]; 0.544 in test [11]; 1.59 in test [13]; 0.839 in [14]. Besides, the composite z-score is 0.725 in test [15]; 2.3 in [16]; 0.906 in [17]; -0.305 in [18]; 0.0887 in test [19]; -1.56 in [20]. This compound also came in with a z-score in test [2] of -1.53. Moreover, the composite Z-score in test [12] was 0.257 (inactive).

For the compound `CCOC(=O)[C@H]1C/C=C/C[C@H](C(=O)OCC)C(=O)O[C@H]2[C@@H](OC)O[C@H](CO)[C@@H](OC(=O)CCc3ccccc3)[C@@H]2OC1=O`, the composite z-score was -0.431 in test [1]; -1.59 in test [3]; -0.381 in test [4]; 0.367 in test [5]; -0.184 in test [6]; -0.0937 in test [7]. The composite z-score in [8] is 1.47; in test [9], 0.162; in [10], -0.187; in test [11] it was 0.191; in test [13], 0.996; in [14] it was 0.0519. Also, the composite z-score in test [15] was -0.207; in test [16] it was -0.188; in test [17] it was 0.715; in test [18], -0.378; in test [19], -0.203; in test [20], -0.233. The same compound came in with a z-score in [2] of -1.85. In addition, in [12], the composite Z-score is 0.476 (inactive).

Regarding `COC(=O)[C@@]1(Cc2ccccc2)[C@H]2c3cc(C(=O)N4CCCC4)n(Cc4cc(F)cc5c4OCOC5)c3C[C@H]2CN1C(=O)c1ccccc1`, the composite z-score in test [1] is 0.0951; in test [3] it was -0.655; in test [4], 1.08; in test [5] it was 0.641; in test [6], 0.14; in test [7], 0.688. Moreover, the composite z-score in test [8] was 1.93; in test [9], 1.74; in test [10], 0.468; in [11], 1.11; in [13], 0.218; in test [14], 0.163. Also, the composite z-score in [15] is 0.553; in [16], 2.57; in test [17], 0.141; in test [18], 0.797; in test [19], -0.233; in [20] it was 0.511. This compound also registered a z-score in test [2] of -0.592. The composite Z-score in [12] was 0.143 (inactive).

In the case of `C=CC[C@@]1(C(=O)N2CCCCC2)N=C(c2ccc(OCCCO)cc2)O[C@@H]1c1ccccc1`, the composite z-score is 0.305 in test [1]; 0.106 in test [3]; 0.506 in [4]; -0.185 in test [5]; 0.141 in [6]; -0.0243 in test [7]. Besides, the composite z-score in test [8] is 2.01; in [9], 1.87; in test [10], 0.497; in [11], 0.676; in test [13], 0.284; in [14], 0.195. The composite z-score was determined as 0.57 in test [15]; 2.39 in [16]; 1.07 in test [17]; 1.29 in [18]; 0.453 in test [19]; 0.357 in test [20]. This compound also yielded a z-score in test [2] of -1.91. Moreover, the composite Z-score in test [12] was -0.221 (inactive).

Take `C=C[C@H](COC(C)=O)NS(=O)(=O)c1ccc(Br)cc1`: the composite z-score in test [1] is -0.292; in [3], 0.0605; in test [4], -0.173; in test [5], -0.766; in test [6], -0.0721; in [7] it was 0.0121. Besides, the composite z-score in [8] was -0.219; in test [9], 0.168; in test [10] it was 0.0669; in [11], 0.0793; in test [13], -0.217; in [14], -0.106. Besides, the composite z-score in test [15] is -0.111; in test [16] it was -0.0413; in test [17], -0.0354; in [18], -0.603; in [19], 1.14; in [20] it was 0.43. The same compound yielded a z-score in test [2] of 0.55. Besides, the composite Z-score in test [12] is 0.131 (inactive).

For the origin of these results see PubChem BioAssay.
